Measured values taken from PubChem BioAssay AID485297 (National Center for Advancing Translational Sciences (NCATS), 2010).
Out of some 320,000 compounds screened, about 9,100 (2.8%) were called active. Entries that show only a call come without a potency. Not shown: some 3% with an inconclusive outcome. Calls come from the whole dose curve; as a rule, active = well fitted activation curve with a large enough effect; inconclusive = small, poorly fitted or top-dose-only effect; inactive = no such curve, though single readings can be large or run the other way. Only a selection was taken, and actives are over-represented in it overall.

Test: qHTS Assay for Rab9 Promoter Activators; note: nearly all actives have a fitted effect of over 60% in size
Settings: Huh7 Rab9 promoter-luciferase reporter, luminescence, 24 h; series mostly up to 9.22 µM
Method in brief: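 Luminescence read-out: Huh7 cells stably expressing Rab9-luciferase, treated 24 h with compound at 37 °C, then lysed with luciferase reagent for 10 min at ambient before reading.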
Potency is the fitted concentration of half-maximal effect.

| SMILES | Potency |
| --- | --- |
| CCCCSc1nnc(-c2ccc(NC(=O)CC)cc2)n1C | inactive |
| O=C(CCSc1ccccc1)N1CCN(c2ccccc2F)CC1 | 3550 nM (active) |
| O=C1C=C(c2cccc(Br)c2)C[C@@H](c2ccc(F)cc2)C1 | inactive |
| CC(C)Oc1ccc(C(=O)NCC(=O)Nc2ccc3c(c2)CCC3)cc1 | inactive |
| CCS(=O)(=O)Nc1ccc(C(=O)NCCSc2ccccc2)cc1 | inactive |
| CC(OC(=O)/C=C/c1ccccc1)C(=O)NC1CCCCC1C (centres undefined) | inactive |
| CS(=O)(=O)N1CCN(c2cccc(Cl)n2)CC1 | inactive |
| Cc1cccc(-c2nc(Nc3ccc(O)cc3)c3ccccc3n2)c1 | inactive |
| C=CCN1C(=O)C(Cc2cccc(Cl)c2)S/C1=N/N=C/c1ccco1 (centres undefined) | inactive |
| O=C(COC(=O)c1ccccc1)c1ccc2c(c1)OCCO2 | 631 nM (active) |
| C=CCNc1nc(N)c(C(=C(C#N)C#N)c2ccccc2)s1 | inactive |
| CCN(CC)CCN1C(=O)C(=O)/C(=C(/O)c2ccc(OC)c(OC)c2)C1c1ccccn1 (centres undefined) | inactive |
| CC(=O)Nc1ccc(Nc2cc(C)nc(Nc3ccc(NC(C)=O)cc3)n2)cc1 | inactive |
| Cn1c(CCC(=O)OCC(=O)NCc2ccccc2Cl)nc(=O)c2ccccc21 | inactive |
| CCN(CC)c1nc(-c2ccccc2)cc(C(F)(F)F)c1C#N | inactive |
| Cc1c(O)c(C)c2c(c1O)C(=O)C[C@@H](c1ccccc1)O2 | inactive |
| COc1ccccc1-c1sc2ccccc2c1-c1ccc(Br)nc1 | inactive |
| Cc1ccc(S(=O)(=O)N(NC2=NS(=O)(=O)c3ccccc32)C(=O)c2ccccc2)cc1 | inactive |
| CC(C)OC(=O)c1sc2nc3c(cc2c1N)C(=O)CCC3 | 3550 nM (active) |
| CCN(CC)C(CNC(=O)CSc1nnnn1-c1cccc(F)c1)c1ccco1 (centres undefined) | inactive |
| Cc1ccc(S(=O)(=O)CCC(=O)OCC(=O)NCCc2ccc(S(N)(=O)=O)cc2)cc1 | inactive |
| CC(Sc1nnc(-c2cccs2)n1C1CC1)C(=O)NCC1CCCO1 (centres undefined) | inactive |
| O=C(CNC(=O)c1ccccc1F)c1ccc(Br)cc1 | 1260 nM (active) |

| SMILES | Potency |
| --- | --- |
| O=C(c1cnn2ccccc12)N1CCc2ccccc21 | 1780 nM (active) |
| Nc1c(C(=O)NCc2ccccc2)sc2nc3c(cc12)C(=O)CCC3 | inactive |
| CCOC(=O)CC1(NC(=O)c2cc(COc3cncc(Cl)c3)on2)CCCCC1 | inactive |
| Cc1cc(C)n2nc(C(=O)Nc3cccc(S(=O)(=O)N4CCOCC4)c3)nc2n1 | inactive |
| CC1CCCC(NC(=O)c2cc(S(=O)(=O)N3CCCCC3)ccc2Cl)C1C (centres undefined) | inactive |
| O=C(CCNC(=O)c1ccc([N+](=O)[O-])cc1)NC1CCCCC1 | inactive |
| Cc1cc(N2CCOCC2)nc(-c2ccc(Br)cc2)n1 | inactive |
| O=C(O[C@H]1[C@H](Cc2ccccc2)NS(=O)(=O)[C@H]2C[C@@H]3C=C[C@]12O3)c1ccc([N+](=O)[O-])cc1 | inactive |
| COc1cc(C(=O)NNC(=O)CN2C(=O)NC3(CCCC3)C2=O)cc(OC)c1OC | inactive |
| CCN(CC(=O)Nc1ccc(OC)cc1)C(=O)c1ccc(Cl)c(S(=O)(=O)N2CCCC2)c1 | inactive |
| COc1cc2c(cc1OC)CC1(CCCCC1)N=C2 | inactive |
| COc1ccc(-c2noc(CCCC(=O)NC3CCCC3)n2)cc1OC | inactive |
| Cc1nc(-c2ccccc2)sc1C(=O)/C=C/N(C)C | 2820 nM (active) |
| COc1cc(OC)c(NS(=O)(=O)c2cn(C)cn2)cc1Cl | inactive |
| Cc1ccc2c(N)c(C(=O)c3ccccc3)sc2n1 | 3160 nM (active) |
| Cc1ccnc(NC(=O)CNC(=O)c2ccccc2)c1 | inactive |
| O=C(Nc1ccncc1)c1c(F)cccc1F | inactive |
| CC1CC1C(=O)OCC(=O)Nc1cccc(F)c1 (centres undefined) | inactive |
| CC(C)c1ccc(C(=O)NCCCc2ccccc2)cc1 | 3160 nM (active) |
| Cc1ccc(C(=O)Nc2ccc3c(c2)OCO3)cc1S(=O)(=O)N1CCCCC1 | inactive |
| COc1ccccc1C(=O)NCC(=O)OCC(=O)Nc1nnc(-c2ccccc2)o1 | inactive |
| COc1ccc(/C(C)=N/Nc2cc(C(F)(F)F)ccc2Cl)c(OC)c1 | inactive |
| COc1cccc(NC(=O)CN(C)C(=O)CSC(=S)N2CCCC2)c1 | inactive |

| SMILES | Potency |
| --- | --- |
| COc1ccc(Cl)cc1NC(=O)CN(C)CC(=O)Nc1ccc2c(c1)OCO2 | inactive |
| O=C(c1cc(-c2ccccc2O)on1)N1CCCC1 | 3980 nM (active) |
| O=C(Nc1cccc(Cl)c1)OCc1ccccn1 | 3980 nM (active) |
| Cc1ccc2cc3cc(C(=O)N4CCCCCC4)oc3nc2c1 | 631 nM (active) |
| CCOc1cccc(-n2nnnc2-c2ccc(OC)cc2)c1 | inactive |
| COc1cccc(-c2nc3cc(C)ccc3o2)c1 | 3980 nM (active) |
| Cc1ccc(C(=O)CNc2ccc(F)cc2)cc1 | inactive |
| O=C(CSc1nnc(N2CCOCC2)n1-c1cccc(F)c1)N1CCN(c2ccccn2)CC1 | inactive |
| CCCN(C(=O)c1nc2nccc(C)n2n1)c1c(N)n(Cc2ccccc2)c(=O)[nH]c1=O | inactive |
| Cc1ccc(OCc2nc3ccccc3n2C)cc1 | 1780 nM (active) |
| CCN(CC)CCN1C(=O)C(=O)/C(=C(/O)c2cnn(-c3ccccc3)c2C)C1c1cccs1 (centres undefined) | 2510 nM (active) |
| CCOc1ccc(Nc2nc(Cl)nc(N3CCN(c4ccc(OC)cc4)CC3)n2)cc1 | inactive |
| CCN(CC)c1ccc(NC(=O)CN2C(=O)NC3(CCc4ccccc43)C2=O)cc1 (centres undefined) | inactive |
| CCCC(=O)Nc1nc2ccc(NC(=O)c3c(F)c(F)c(OC)c(F)c3F)cc2s1 | inactive |
| COc1cccc(NC(=O)c2cc(S(=O)(=O)N3CCc4ccccc43)cn2C)c1 | inactive |
| COc1ccc(-c2noc(CSc3ccc(C)cc3)n2)cc1 | inactive |
| COc1ccc(NC(=O)Cn2cc(C(=O)c3ccncc3)c(=O)c3cc(C)ccc32)cc1Cl | inactive |
| Cc1cccc(C)c1NC(=O)CNC(=O)C1CCCC1 | inactive |
| CCCc1nnc(NC(=O)c2cc(OC)cc(OC)c2)s1 | inactive |
| Cc1ccc(C(=O)O/N=C(\N)c2ccccn2)cc1Cl | 3160 nM (active) |
| CC(C)N(C(=O)CSc1nnc(NC2CC2)s1)c1ccccc1 | inactive |
| Cc1c(C(=O)NNC(=O)c2ccncc2)oc2ccccc12 | inactive |
| CC(NC(=O)COC(=O)c1ccc2c(c1)OCO2)c1ccccc1 (centres undefined) | inactive |
